Experimental data reported in ChEMBL document CHEMBL1157539, “Thousands of chemical starting points for antimalarial lead identification” (Nature, 2010).
Several values for one entry are separate records, joined by “and”; a condition that tells them apart may be missing. Identical values can stand only once.

system: HepG2; assay: GSK_TCMDC: Percent inhibition of human HepG2 cell line. Test compounds present at 10uM.; assay type: functional

Compound	Inhibition
CCOC(=O)c1c(C)n(C2CCCCC2)c2cc(Br)c(O)cc12	1%
COc1cc(C=CC(=O)N2CCC(CN3CCC(c4c[nH]c5ccccc45)CC3)CC2)cc(OC)c1	19%
CCCCCCCc1cc(O)c2c3c(c(=O)oc2c1)CN(C)CC3	0%
Cc1nc2ccccc2n1C1CC2CCC(C1)N2Cc1nccn1-c1ccccc1.O=C(O)C(F)(F)F (stereo not drawn)	0%
Cc1c(C)c2c(c(C)c1O)CC[C@@](C)(C(=O)NC1CCC(CN3CCC(c4c[nH]c5ccccc45)CC3)CC1)O2 (stereo partly drawn)	29%
O=C(NC1CCN(CCc2c[nH]c3ccc(F)cc23)CC1)c1ncc(-c2ccccc2)[nH]1.O=C(O)C(F)(F)F	0%
CC(C)CNCc1ccc(-c2cccc(CN(C(=O)Nc3ccccc3)C3CCN(Cc4ccccc4)CC3)c2)cc1.O=C(O)C(F)(F)F	48%
O=C(/C=C/c1ccc(Cl)c(Cl)c1)N1CCC(CN2CCC(c3c(-c4ccccc4)[nH]c4ccccc34)CC2)CC1	43%
CCCCCCc1cc(O)c2c3c(c(=O)oc2c1)CCN(C)C3	0%
COc1ccc(C2CNCc3c2cc(OC)c(OC)c3Cl)cc1.Cl (stereo not drawn)	42%
O=C(C=C1c2ccccc2-c2ccccc21)NC1CCC(CN2CCC(c3c[nH]c4ccccc34)CC2)CC1 (stereo not drawn)	21% and 54%
CC(=O)Nc1ccc(CN2CCC(N(C)c3cc(NC(=O)c4ccc(F)cc4)ccn3)CC2)cc1.O=C(O)C(F)(F)F	0%
CC[C@H]1CN2CC[C@@H]1C[C@H]2[C@H](O)c1cc(N2CCC(N3CCCCC3)CC2)nc2ccc(OC)cc12	0%
Cc1c(C)c2c(c(C)c1O)CC[C@](C)(C(=O)NC1CCC(CN3CCC(c4c[nH]c5ccccc45)CC3)CC1)O2 (stereo partly drawn)	24% and 27%
CNC(=O)c1ccc2[nH]cc(C3CCN(CC4CCC(NC(=O)/C=C/c5ccccc5Cl)CC4)CC3)c2c1 (stereo not drawn)	12%
Clc1ccc2nccc(N3CCC(CN4CCC(c5c[nH]c6ccccc56)CC4)CC3)c2c1.O=C(O)C(F)(F)F	46%
O=C(Nc1ccc(Oc2ccccc2)cc1)N1CCC(CN2CCC(c3c[nH]c4ccccc34)CC2)CC1	53%

Compound	Inhibition
CCN(CC)CCN1C(=O)C(O)(c2ccccc2Cl)c2c1cc(C#N)cc2C(F)(F)F (stereo not drawn)	21%
CC(=O)Nc1ccc(CN2CCC(N(C)c3cc(NC(=O)c4cccc(F)c4)ccn3)CC2)cc1.O=C(O)C(F)(F)F	4%
Br.Cc1ccccc1C1=CCN(CCCN2c3ccccc3Sc3ccc(Cl)cc32)CC1	14%
O=C(Cc1c(-c2ccccc2)[nH]c2ccccc12)NC1CCC(CN2CCC(c3c[nH]c4ccccc34)CC2)CC1 (stereo not drawn)	31%
COCCNCc1ccc(-c2ccc(CN(C(=O)NC3CCCCC3)C3CCN(Cc4ccccc4)CC3)cc2)cc1.O=C(O)C(F)(F)F	29%
CN1CC=C(c2c[nH]c3ccc(Sc4ccccc4)cc23)CC1.O=C(O)/C=C/C(=O)O	36%
CC[C@H]1CN2CC[C@H]1C[C@H]2[C@H](O)c1cc(-c2ccccc2C)nc2ccc(OC)cc12.Cl	16%
O=C(NC1CCN(CC2(c3ccc(Cl)cc3)CCC2)CC1)c1cc[nH]n1	0%
CC[C@H]1CN2CC[C@H]1C[C@@H]2[C@@H](O)c1ccnc2ccccc12	10%
O=C(Nc1ccc(Oc2ccccc2)cc1)NC1CCC(CN2CCC(c3c[nH]c4ccccc34)CC2)CC1 (stereo not drawn)	55%
CC[C@H]1CN2CC[C@H]1C[C@H]2[C@H](O)c1cc(-c2ccc3ccccc3c2)nc2ccc(OC)cc12.Cl	49%
O=C(/C=C/c1ccsc1)NC1CCC(CN2CCC(c3c[nH]c4ccccc34)CC2)CC1 (stereo not drawn)	29%
Cc1[nH]c2ccccc2c1C1=CCN(CCCCC2(C)C(=O)Nc3cccc(F)c32)CC1 (stereo not drawn)	9%
COc1ccc(C[C@H]2NC[C@H](O)[C@H]2OC(C)=O)cc1 [ANISOMYCIN]	39%
CCCCCC(C)C(C)c1cc(O)c2c(c1)OC1(C(C)C)CC(O)C(C)C2C1 (stereo not drawn)	1%
CC[C@H]1CN2CC[C@H]1C[C@H]2[C@H](O)c1cc(-c2cccc(Cl)c2)nc2ccc(OC)cc12.Cl	16%
